Inconclusive results are not listed. The source made the active and inactive calls. Unless noted, calls follow the shape of the dose curve; as a rule, active = well fitted curve in the direction sought with a large enough effect; inconclusive = small, poorly fitted or top-dose-only effect, or another doubt; inactive = no such curve, though single readings can be large; an effect the other way counts as inactive or inconclusive.
Assays:
[1] = target: 3',5'-cyclic-AMP phosphodiesterase 4B (Homo sapiens) (UniProt Q07343); assay: qHTS Assay for Inhibitors of PDE-IV (AID 607; active = well fitted activation curve with a large enough effect in the main read-out, with a control signal flat, not every such curve was filed as active)
Chain of 3',5'-cyclic-AMP phosphodiesterase 4B (Homo sapiens) (Q07343 whole entry, looked up): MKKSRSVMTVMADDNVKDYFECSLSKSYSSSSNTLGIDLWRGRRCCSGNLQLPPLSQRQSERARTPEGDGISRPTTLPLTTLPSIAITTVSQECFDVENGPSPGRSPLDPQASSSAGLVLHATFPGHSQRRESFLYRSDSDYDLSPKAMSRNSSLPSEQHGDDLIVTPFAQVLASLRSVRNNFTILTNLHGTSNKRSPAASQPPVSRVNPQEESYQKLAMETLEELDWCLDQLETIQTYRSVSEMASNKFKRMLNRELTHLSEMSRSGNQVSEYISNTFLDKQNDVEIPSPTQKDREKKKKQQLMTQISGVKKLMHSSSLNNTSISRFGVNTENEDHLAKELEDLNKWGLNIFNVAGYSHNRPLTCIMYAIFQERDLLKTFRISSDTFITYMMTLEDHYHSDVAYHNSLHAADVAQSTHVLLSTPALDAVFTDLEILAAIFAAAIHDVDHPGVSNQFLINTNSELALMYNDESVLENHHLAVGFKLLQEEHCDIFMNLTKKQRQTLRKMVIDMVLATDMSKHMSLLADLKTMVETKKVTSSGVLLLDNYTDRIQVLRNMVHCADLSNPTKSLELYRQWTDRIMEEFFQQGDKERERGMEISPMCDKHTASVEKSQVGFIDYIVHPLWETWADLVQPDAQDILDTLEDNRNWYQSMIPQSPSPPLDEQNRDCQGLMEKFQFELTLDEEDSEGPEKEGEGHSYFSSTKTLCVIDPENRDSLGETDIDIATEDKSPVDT
In short: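 Cell-based read-out of cAMP via a modified cyclic nucleotide-gated channel and membrane potential dye (535/590 nm) in HEK293 cells expressing PDE4 endogenously. Compounds tested up to 22.9 uM final; 100 uM RO 20-1724 reference.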

[2] = tested on: Zika virus NS2B-NS3 protease (linked construct); assay: Primary screen NINDS Rhodamine qHTS for Zika virus inhibitors (AID 1347160); also: nearly all actives have a fitted effect of over 55% in size; also: potency is read from the fitted curve at half-maximal effect
In short: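 In 10 mM Tris-HCl pH 8.0 containing 0.01% Tween 20, linked NS2B-NS3 protease (25 nM final) is exposed to test compounds for 15 min. Cleavage of 1.5 microM Rhodamine110 substrate is tracked by fluorescence over 15 min.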

[3] = UWB1.289 Cancer Cell Toxicity qHTS against the NCATS CANVASS Library (AID 1347347); also: nearly all actives have a fitted effect of over 60% in size; also: potency is read from the fitted curve at half-maximal effect
In short: (§1)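 Viability read-out: CellTiter-Glo luminescence after 72 h compound exposure at 37 °C/5% CO2. Cells plated at 1000/well, 4 h pre-incubation; 11-point titration. Bortezomib served as control.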

[4] = U-118MG Cancer Cell Toxicity qHTS against the NCATS CANVASS Library (AID 1347351); also: potency is read from the fitted curve at half-maximal effect
In short: as §1

[5] = HPAF-II 24hr Apoptosis Induction qHTS against the NCATS CANVASS Library (AID 1347356)
In short: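 HPAF-II cells (500/well) in DMEM + 10% FBS were treated with an 11-point compound series for 24 hours at 37 degrees C. Caspase-3/7 activity was then read by Caspase-Glo DEVD luminescence after 15 min.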

[6] = HEK293 18hr Apoptosis Induction qHTS against the NCATS CANVASS Library (AID 1347357)
In short: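 Caspase-Glo 3/7 luminescence (15 min, room temperature) measured apoptosis after an 18-hour, 37 degrees C exposure of HEK293 cells (500 cells/well) to compounds in 11 points.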

[7] = HPAF-II 12hr Apoptosis Induction qHTS against the NCATS CANVASS Library (AID 1347358)
In short: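 HPAF-II cells (500/well, DMEM + 10% FBS) were exposed to compounds for 12 hours at 37 degrees C. Caspase-3/7 activity was then read by Caspase-Glo 3/7 luminescence after 15 min at room temperature.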

[8] = HPAF-II 18hr Apoptosis Induction qHTS against the NCATS CANVASS Library (AID 1347360)
In short: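 Caspase-3/7 activation was measured with luminescent Caspase-Glo 3/7 reagent (15 min, RT) in HPAF-II cancer cells (500 cells/well). Before detection, cells had been treated for 18 h at 37 C with compounds (11 points).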

[9] = KB-8-5-11 Cancer Cell Toxicity qHTS against the NCATS CANVASS Library (AID 1347364); also: nearly all actives have a fitted effect of over 75% in size
In short: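 KB-8-5-11 cells (500/well) in DMEM + 10% FBS were exposed to compounds in an 11-point qHTS series for 72 hr at 37C, 5% CO2. Viability was read by CellTiter-Glo luminescence.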

[10] = J3T Cancer Cell Toxicity qHTS against the NCATS CANVASS Library (AID 1347371)
In short: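 J3T dog glioma cells (500 cells/well) were exposed to compounds in an 11-point series for 72 hr at 37C, 5% CO2. Cytotoxicity was read as ATP content by CellTiterGlo luminescence.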

[11] = target: Nuclear receptor subfamily 1 group I member 3 (Homo sapiens) (UniProt Q14994); assay: qHTS for Constitutive Androstane Receptor (CAR) Antagonist screened against the NCATS CANVASS Library (AID 1347372); also: potency is read from the fitted curve at half-maximal effect
Chain of Nuclear receptor subfamily 1 group I member 3 (Homo sapiens) (Q14994 whole entry, looked up): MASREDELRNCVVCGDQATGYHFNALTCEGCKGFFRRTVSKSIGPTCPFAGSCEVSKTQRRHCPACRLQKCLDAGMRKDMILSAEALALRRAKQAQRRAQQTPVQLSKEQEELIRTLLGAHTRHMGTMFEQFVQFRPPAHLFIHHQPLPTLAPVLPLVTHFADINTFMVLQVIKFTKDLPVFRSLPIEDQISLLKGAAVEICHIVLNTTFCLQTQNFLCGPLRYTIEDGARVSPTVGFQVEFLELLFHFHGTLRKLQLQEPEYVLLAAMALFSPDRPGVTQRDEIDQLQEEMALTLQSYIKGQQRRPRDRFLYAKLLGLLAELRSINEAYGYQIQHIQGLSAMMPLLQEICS
In short: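 HepG2-CYP2B6-hCAR double-stable cells plated, 4hr attach; cpd pin-transferred; CITCO 50 nM final; 24hr 37C/5% CO2; CellTiter-Fluor 1hr (fluorescence), then ONE-Glo luminescence.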

[12] = 10-beta competent E. coli microbial cell viability qHTS against the NCATS CANVASS Library (AID 1347376); also: series mostly up to about 46 µM
In short: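 10-beta competent E. coli (0.9 OD culture diluted to 0.2 OD) exposed to compounds in an 11-point qHTS series, incubated overnight at 37C, 5% CO2. Viability read as ATP by BacTiter-Glo luminescence after 20 min at room temperature.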

[13] = qHTS for H2AX Agonists against the NCATS CANVASS Library (AID 1347378)
In short: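 Phospho-H2AX (S139) in CHO-K1 lysates measured by HTRF, reported as 665/615 nm emission ratio after 24 hr antibody incubation at room temperature. Cells were first treated with a compound series for 3 hr at 37C (0.76% DMSO final).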

[14] = Inflammasome Signaling qHTS Counterscreen: IL-1-beta AlphaLISA counterscreen against the NCATS CANVASS Library (AID 1347381);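 also: cell-free check with purified IL-1β in medium and no THP-1 cells; series mostly up to about 57 µM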
In short: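 To flag interference with the AlphaLISA read-out, a known amount of purified IL-1-beta (4 pg) replaced cell supernatant. Detection used anti-IL-1-beta acceptor beads, biotinylated antibody and streptavidin donor beads at room temperature.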

[15] = Cytotoxicity qHTS for assessment of Hepg2 cells membrane integrity screened against the NCATS CANVASS Library (AID 1347387)
In short: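 HepG2 cells (2000/well) attached overnight at 37C, then received compounds in an 11-point series at 0.59 nM - 46 uM final for 5 hr. LDH release was detected fluorometrically (ex 560/em 590 nm) with CytoTox-ONE reagent after 10 min at room temperature.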

[16] = qHTS assay for small molecule disruptors of mitochondrial membrane potential screened against the NCATS CANVASS Library (AID 1347389); also: nearly all actives have a fitted effect of over 60% in size; also: potency is read from the fitted curve at half-maximal effect
In short: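 HepG2 cells (2,000/well) were plated overnight at 37C, exposed to compound for 1 hr at 37C/5% CO2, then loaded with Mito-MPS dye for 30 min. Depolarization was read as a drop in red (590 nm) to green (535 nm) fluorescence ratio.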

[17] = qHTS for activators of dead-cell proteases activity screened against the NCATS CANVASS Library (AID 1347392);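 also: luminescence from protease leaking out of membrane-damaged cells cleaving impermeant substrate; rising signal means more cytotoxicity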
In short: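 Compounds are pin-transferred onto attached HepG2 cells, giving 11 final concentrations. After 5 h at 37C, AAF-aminoluciferin reagent is added and luminescence is recorded at room temperature.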

[18] = Vero-766 cells viability qHTS against the NCATS CANVASS Library: Counterscreen for Zika virus inhibition assay (AID 1347394); also: nearly all actives have a fitted effect of over 60% in size; also: potency is read from the fitted curve at half-maximal effect
In short: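 CellTiter Glo luminescence measured cytotoxicity after 72 h at 37C in uninfected Vero 766 cells, plated at 1000 cells/well. Compounds were applied in an 11-point series. Wells without cells defined 100% inhibition.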

[19] = Viability qHTS for inhibitors of the SERCaMP assay screened against the NCATS CANVASS Library (AID 1347400); also: nearly all actives have a fitted effect of over 70% in size; also: potency is read from the fitted curve at half-maximal effect
In short: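 SH-SY5Y-GLuc SERCaMP MJH297-derived cells (1000 cells/well) were pre-incubated 4 h at 37C, then exposed to compounds for 48 h. Viability was read as CellTiter-Glo luminescence; bortezomib served as positive control.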

[20] = Redox Reaction Profiling qHTS: Assay Interference Panel against the NCATS CANVASS Library (AID 1347401)
In short: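 Cell-free redox surrogate: 5 uM resazurin + 200 uM DTT, 50 mM HEPES pH 7.3/50 mM NaCl; cpds pinned, 11-pt qHTS; Ex525/Em598 read t0 and t=15 min, dark.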

Measured: Potency

CN1C(=O)CCS(=O)(=O)[C@H]1c1ccc(Cl)cc1
inactive: [1]

Cc1nc(N)sc1CCN
inactive: [1]

Oc1ccc2c3c1O[C@H]1c4oc5ccccc5c4C[C@]4(O)[C@H](C2)N(CC2CC2)CC[C@@]314
inactive: [1]

N[C@H](C(=O)O)c1cc(=O)[nH]o1
inactive: [1]

CN1C(=O)COc2c(C(=O)N[C@@H]3CN4CCC3CC4)cc(Cl)cc21
inactive: [1]

C=CCN1CC[C@]23c4c5ccc(O)c4O[C@@H]2C(=O)CC[C@]3(O)[C@H]1C5
inactive: [1]

NC(N)=Nc1ccc2[nH]c3c(c2c1)C[C@]1(O)[C@@H]2Cc4ccc(O)c5c4[C@]1(CCN2CC1CC1)[C@@H]3O5
inactive: [1]

NC[C@H](CC(=O)O)c1ccc(Cl)cc1
inactive: [1]

Oc1ccc2c3c1O[C@H]1c4[nH]c5ccccc5c4C[C@]4(O)[C@H](C2)N(CC2CC2)CC[C@@]314
inactive: [1]

CCCN1C[C@H](C)N([C@H](c2ccc(C(=O)N(CC)CC)cc2)c2cccc(OC)c2)C[C@H]1C
inactive: [1]

CCNC(=O)[C@@H]1O[C@@H](n2cnc3c(N)ncnc32)[C@H](O)[C@H]1O
inactive: [1]

C=C(C)[C@H]1CN[C@H](C(=O)O)[C@@H]1CC(=O)O
inactive: [1]

C=CCN1C[C@H](C)N([C@@H](c2ccccc2)c2ccc(C(=O)N(CC)CC)cc2)C[C@H]1C
inactive: [1]

N[C@H](Cc1o[nH]c(=O)c1Cl)C(=O)O
inactive: [1]

Cc1o[nH]c(=O)c1C[C@@H](N)C(=O)O
inactive: [1]

NC[C@@H](CC(=O)O)c1ccc(Cl)cc1
inactive: [1]

C=CCN1CC[C@@]23c4c5ccc(O)c4O[C@H]2/C(=N\N=C2/CC[C@@]4(O)[C@H]6Cc7ccc(O)c8c7[C@@]4(CCN6CC=C)[C@@H]2O8)CC[C@]3(O)[C@@H]1C5
inactive: [1]

CNCCc1ccc(O)cc1
not listed: [1]
inactive: all other assays above

CC1=CC2CC[C@@H]3[C@@H](C)C[C@H](C)[C@@H](C1)N23 (some centres not stated)
not listed: [1]
inactive: all other assays above

CC1=CC(=O)C2=C(C)C[C@H](O)[C@@H]3[C@H](OC(=O)[C@@H]3C)[C@@H]12
active: [2] 49.3 µM
not listed: [1]
inactive: all other assays above

CO[C@@H](/C=C/CC/C=C/C(=O)O)[C@@H](O)[C@H](C)/C=C(\C)[C@@H](O)[C@H](C)C(=O)CCCC1CC(=O)NC(=O)C1
not listed: [1]
inactive: all other assays above

CCC[C@H]1CC[C@H]2[C@H](C)CCC[C@H]2N1
not listed: [1] | [20]
inactive: all other assays above

O=C(O)c1ccccc1-c1c2cc(Br)c(=O)cc-2oc2[c]([Hg])c(O)c(Br)cc12
inactive: [1]

O[C@@H](Cc1ccncc1)C(Cl)(Cl)Cl
inactive: [1]

CCCCC[C@@H]1OC(=O)[C@@H](C)N(C)C(=O)[C@H](CCCCC)OC(=O)C(C)N(C)C(=O)[C@H](CCCCC)OC(=O)[C@@H](C)N(C)C(=O)[C@H](CCCCC)OC(=O)C(C)N(C)C1=O (some centres not stated)
active: [2] 11 µM | [3] 13.3 µM | [4] 14.9 µM | [11] 11.7 µM | [16] 4.17 µM | [18] 20.9 µM | [19] 38.1 µM
not listed: [1] | [9] | [10] | [17]
inactive: all other assays above

CO[C@@H](/C=C/CC/C=C/C(=O)O)[C@@H](O)[C@H](C)[C@@H](O)/C(C)=C/[C@H](C)C(=O)CCCC1CC(=O)NC(=O)C1
not listed: [1]
inactive: all other assays above

C[C@]12CC(O)C3[C@@H](CCC4C[C@@H](O)CC[C@@]43CO)[C@@]1(O)CCC2C1=CC(=O)OC1 (some centres not stated)
active: [2] 62.1 µM
not listed: [1]
inactive: all other assays above
